# Values joined by “and” are separate entries in the source; they are usually repeats but may differ in a detail not shown here. Equal values may be shown once. Read-outs that look alike come from different tables or passages of the source.
# Tests used:
# Details in all cases: concentration: 1 μM, replicates: in singlicate, n = 1
# ERN1 = system: ERN1
# FAK = system: T1, FAK
# T1 construct: gene PTK2
# FER = system: FER
# FES = system: FES
# FGFR1 = system: FGFR1
# FGFR2 = system: FGFR2
# FGFR3 = system: FGFR3
# FGFR4 = system: FGFR4
# FGR = system: FGR
# FLT1 = system: FLT1
# 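Note: KINOMEscan kinase panel screen.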
smiles,measurement,setting,value
N#Cc1ccc(-c2cc(-c3c[nH]nc3-c3ccccn3)ccn2)cc1 [GW693028],%Inh,ERN1,0%
same,%Inh,FAK,0%
same,%Inh,FER,7%
same,%Inh,FES,4%
same,%Inh,FGFR1,0%
same,%Inh,FGFR2,0%
same,%Inh,FGFR3,0%
same,%Inh,FGFR4,12%
same,%Inh,FGR,21%
same,%Inh,FLT1,0%
c1ccc(-c2n[nH]cc2-c2ccnc3ccccc23)nc1 [GW271431],%Inh,ERN1,0%
same,%Inh,FAK,0%
same,%Inh,FER,31%
same,%Inh,FES,0%
same,%Inh,FGFR1,6%
same,%Inh,FGFR2,0%
same,%Inh,FGFR3,13%
same,%Inh,FGFR4,11%
same,%Inh,FGR,26%
same,%Inh,FLT1,47%
Cc1cn2c(=O)cc(N3CCOCC3)nc2n1Cc1cccc(Cl)c1Cl [GSK2334006],%Inh,ERN1,0%
same,%Inh,FAK,0%
same,%Inh,FER,33%
same,%Inh,FES,8%
same,%Inh,FGFR1,1%
same,%Inh,FGFR2,26%
same,%Inh,FGFR3,18%
same,%Inh,FGFR4,1%
same,%Inh,FGR,51%
same,%Inh,FLT1,34%
Fc1ccc(-c2ncn(CCCN3CCOCC3)c2-c2cccnc2)cc1 [SB-211743],%Inh,ERN1,18%
same,%Inh,FAK,0%
same,%Inh,FER,21%
same,%Inh,FES,0%
same,%Inh,FGFR1,0%
same,%Inh,FGFR2,0%
same,%Inh,FGFR3,2%
same,%Inh,FGFR4,0%
same,%Inh,FGR,0%
same,%Inh,FLT1,8%
O=c1cc(N2CCOCC2)nc2n(Cc3cccc(C(F)(F)F)c3)ccn12 [GSK2297543],%Inh,ERN1,6%
same,%Inh,FAK,0%
same,%Inh,FER,34%
same,%Inh,FES,0%
same,%Inh,FGFR1,11%
same,%Inh,FGFR2,0%
same,%Inh,FGFR3,19%
same,%Inh,FGFR4,1%
same,%Inh,FGR,17%
same,%Inh,FLT1,17%
Cc1ccc(C(=O)NCC(N)=O)cc1-n1c(C)cc(OCc2ccc(F)cc2F)c(Br)c1=O,%Inh,ERN1,0%
same,%Inh,FAK,7%
same,%Inh,FER,6%
same,%Inh,FES,23%
same,%Inh,FGFR1,51%
same,%Inh,FGFR2,32%
same,%Inh,FGFR3,21%
same,%Inh,FGFR4,19%
same,%Inh,FGR,25%
same,%Inh,FLT1,0%
CCn1cnc2c(N)ncnc21 [GW345098],%Inh,ERN1,25%
same,%Inh,FAK,7%
same,%Inh,FER,0%
same,%Inh,FES,14%
same,%Inh,FGFR1,0%
same,%Inh,FGFR2,7%
same,%Inh,FGFR3,0%
same,%Inh,FGFR4,0%
same,%Inh,FGR,12%
same,%Inh,FLT1,9%
O=C(NCCCN1CCOCC1)c1cccc(Nc2nccc(Nc3ccc(Oc4ccccc4)cc3)n2)c1 [GW663929],%Inh,ERN1,21%
same,%Inh,FAK,0%
same,%Inh,FER,19%
same,%Inh,FES,16%
same,%Inh,FGFR1,0%
same,%Inh,FGFR2,0%
same,%Inh,FGFR3,30%
same,%Inh,FGFR4,54%
same,%Inh,FGR,93.4%
same,%Inh,FLT1,30%
COc1cc(Nc2nccc(N3CCC(NC(=O)c4cccc(NC(C)=O)c4)C3)n2)cc(OC)c1OC (centres unmarked) [GSK1379754],%Inh,ERN1,22%
same,%Inh,FAK,0%
same,%Inh,FER,6%
same,%Inh,FES,11%
same,%Inh,FGFR1,21%
same,%Inh,FGFR2,21%
same,%Inh,FGFR3,25%
same,%Inh,FGFR4,6%
same,%Inh,FGR,27%
same,%Inh,FLT1,44%
Cc1c2ccc(N(C)c3ccnc(Nc4cccc(S(N)(=O)=O)c4)n3)cc2nn1Cc1ccccc1.Cl.Cl [GW787226],%Inh,ERN1,0%
same,%Inh,FAK,0%
same,%Inh,FER,63%
same,%Inh,FES,36%
same,%Inh,FGFR1,65%
same,%Inh,FGFR2,85%
same,%Inh,FGFR3,59%
same,%Inh,FGFR4,19%
same,%Inh,FGR,57%
same,%Inh,FLT1,98.9%
Cc1ccc(NC(=O)c2ccnc(N3CCN(C)CC3)c2)cc1-c1ccc(C(=O)NCC2CC2)cc1 [GW775604],%Inh,ERN1,0%
same,%Inh,FAK,0%
same,%Inh,FER,24%
same,%Inh,FES,0%
same,%Inh,FGFR1,0%
same,%Inh,FGFR2,0%
same,%Inh,FGFR3,0%
same,%Inh,FGFR4,0%
same,%Inh,FGR,8%
same,%Inh,FLT1,0%
O=C(NCCNc1ccnc(Nc2ccc(F)cc2)n1)Nc1ccccc1F [GSK1379880],%Inh,ERN1,11%
same,%Inh,FAK,0%
same,%Inh,FER,11%
same,%Inh,FES,0%
same,%Inh,FGFR1,0%
same,%Inh,FGFR2,0%
same,%Inh,FGFR3,0%
same,%Inh,FGFR4,11%
same,%Inh,FGR,3%
same,%Inh,FLT1,4%
CN1c2ccc(CNc3ccc(F)cc3)cc2-c2c(cnn2C)S1(=O)=O,%Inh,ERN1,0%
same,%Inh,FER,25%
same,%Inh,FES,0%
same,%Inh,FGFR1,0%
same,%Inh,FGFR2,0%
same,%Inh,FGFR3,0%
same,%Inh,FGFR4,9%
same,%Inh,FGR,0%
same,%Inh,FLT1,0%
NCCNS(=O)(=O)c1ccc(-c2ccnc3[nH]ccc23)cc1 [GSK977617],%Inh,ERN1; 1 µM,31% and 6%
same,%Inh,FAK; 1 µM,5% and 0%
same,%Inh,FER; 1 µM,53% and 22%
same,%Inh,FES; 1 µM,11% and 0%
same,%Inh,FGFR1; 1 µM,57% and 38%
same,%Inh,FGFR2; 1 µM,6% and 0%
same,%Inh,FGFR3; 1 µM,6% and 10%
same,%Inh,FGFR4; 1 µM,11% and 6%
same,%Inh,FGR; 1 µM,31% and 11%
same,%Inh,FLT1; 1 µM,60% and 33%
O=c1cc(N2CCOCC2)nc2n(Cc3cccc(Cl)c3Cl)c(C3CC3)nn12 [GSK2358994],%Inh,ERN1,0%
same,%Inh,FAK,0%
same,%Inh,FER,3%
same,%Inh,FES,15%
same,%Inh,FGFR1,0%
same,%Inh,FGFR2,1%
same,%Inh,FGFR3,0%
same,%Inh,FGFR4,0%
same,%Inh,FGR,9%
same,%Inh,FLT1,6%
Cc1cccc(-c2nc(-c3ccc(S(C)(=O)=O)cc3)sc2-c2ccncc2)c1,%Inh,ERN1,0%
same,%Inh,FAK,4%
same,%Inh,FER,14%
same,%Inh,FES,37%
same,%Inh,FGFR1,26%
same,%Inh,FGFR2,1%
same,%Inh,FGFR3,0%
same,%Inh,FGFR4,0%
same,%Inh,FGR,45%
same,%Inh,FLT1,0%
Cn1cc(-c2ccc3c(c2)CCN3C(=O)Cc2ccccc2Cl)c2c(N)ncnc21 [GSK2608885],%Inh,ERN1,37%
same,%Inh,FAK,42%
same,%Inh,FER,64%
same,%Inh,FES,22%
same,%Inh,FGFR1,59%
same,%Inh,FGFR2,82%
same,%Inh,FGFR3,43%
same,%Inh,FGFR4,15%
same,%Inh,FGR,99%
same,%Inh,FLT1,98.8%
COc1ccc(Nc2nccc(N3CCC(NC(=O)Nc4cc(C)ccc4C)C3)n2)cc1 (centres unmarked) [GSK1379741],%Inh,ERN1,0%
same,%Inh,FAK,0%
same,%Inh,FER,0%
same,%Inh,FES,0%
same,%Inh,FGFR1,0%
same,%Inh,FGFR2,0%
same,%Inh,FGFR3,0%
same,%Inh,FGFR4,0%
same,%Inh,FGR,5%
same,%Inh,FLT1,16%
Cc1nnc(-c2ccc3occ(-c4ccc(C(C)O)cc4)c3c2)o1 (centres unmarked),%Inh,ERN1,0%
same,%Inh,FAK,0%
same,%Inh,FER,0%
same,%Inh,FES,17%
same,%Inh,FGFR1,0%
same,%Inh,FGFR2,16%
same,%Inh,FGFR3,22%
same,%Inh,FGFR4,19%
same,%Inh,FGR,11%
same,%Inh,FLT1,16%
Fc1ccc(-c2ncn(CCCN3CCOCC3)c2-c2ccccn2)cc1 [SB-211742],%Inh,ERN1,0%
same,%Inh,FAK,29%
same,%Inh,FER,0%
same,%Inh,FES,10%
same,%Inh,FGFR1,0%
same,%Inh,FGFR2,0%
same,%Inh,FGFR3,0%
same,%Inh,FGFR4,0%
same,%Inh,FGR,27%
same,%Inh,FLT1,23%
CC(=O)Nc1ccc(COc2ccc(Nc3ccnc4cc(-c5ccccn5)ccc34)cc2)cc1.Cl [GW440148],%Inh,ERN1,17%
same,%Inh,FAK,1%
same,%Inh,FER,0%
same,%Inh,FES,13%
same,%Inh,FGFR1,0%
same,%Inh,FGFR2,0%
same,%Inh,FGFR3,14%
same,%Inh,FGFR4,0%
same,%Inh,FGR,36%
same,%Inh,FLT1,99.2%
CC(C)(CN)c1nc(-c2ccc(Cl)c(O)c2)c(-c2ccncc2)[nH]1.O=C(O)C(F)(F)F [SB-477794],%Inh,ERN1; 1 µM,1% and 22%
same,%Inh,FAK,0%
same,%Inh,FER; 1 µM,12% and 31%
same,%Inh,FES; 1 µM,0% and 22%
same,%Inh,FGFR1; 1 µM,24% and 54%
same,%Inh,FGFR2,0%
same,%Inh,FGFR3; 1 µM,8% and 33%
same,%Inh,FGFR4; 1 µM,18% and 0%
same,%Inh,FGR; 1 µM,95.3% and 94.8%
same,%Inh,FLT1; 1 µM,82% and 80%
Fc1ccc(-c2nn3c(OCC(F)(F)F)cccc3c2-c2ccncc2)cc1 [GW514784],%Inh,ERN1,0%
same,%Inh,FAK,0%
same,%Inh,FER,13%
same,%Inh,FES,7%
same,%Inh,FGFR1,0%
same,%Inh,FGFR2,0%
same,%Inh,FGFR3,0%
same,%Inh,FGFR4,0%
same,%Inh,FGR,18%
same,%Inh,FLT1,35%
CC(C)(C)n1cnc2c(N)ncnc21 [SKF-97359],%Inh,ERN1,0%
same,%Inh,FAK,0%
same,%Inh,FER,45%
same,%Inh,FES,0%
same,%Inh,FGFR1,0%
same,%Inh,FGFR2,0%
same,%Inh,FGFR3,0%
same,%Inh,FGFR4,0%
same,%Inh,FGR,8%
same,%Inh,FLT1,7%
Nc1nccc(-c2c(-c3ccc(F)cc3)ncn2C2CCN(CC(F)(F)F)CC2)n1 [SB-236560],%Inh,ERN1,0%
same,%Inh,FAK,0%
same,%Inh,FER,4%
same,%Inh,FES,0%
same,%Inh,FGFR1,0%
same,%Inh,FGFR2,0%
same,%Inh,FGFR3,0%
same,%Inh,FGFR4,0%
same,%Inh,FGR,0%
same,%Inh,FLT1,9%
COC(=O)Nc1nc2cc(Oc3ccc(NC(=O)Nc4cc(F)ccc4F)cc3)ccc2[nH]1.Cl [GW701424],%Inh,ERN1,0%
same,%Inh,FAK,0%
same,%Inh,FER,0%
same,%Inh,FES,0%
same,%Inh,FGFR1,0%
same,%Inh,FGFR2,0%
same,%Inh,FGFR3,19%
same,%Inh,FGFR4,6%
same,%Inh,FGR,9%
same,%Inh,FLT1,99%
O=C(Nc1n[nH]c2cc(-c3cccc(F)c3)ccc12)C1CC1 [SB-735464],%Inh,ERN1,12%
same,%Inh,FAK,3%
same,%Inh,FER,1%
same,%Inh,FES,34%
same,%Inh,FGFR1,0%
same,%Inh,FGFR2,0%
same,%Inh,FGFR3,0%
same,%Inh,FGFR4,0%
same,%Inh,FGR,33%
same,%Inh,FLT1,0%
NS(=O)(=O)CCc1cccc(Nc2nccc(-c3c(-c4cccc(NC(=O)c5c(F)cccc5F)c4)nn4ccccc34)n2)c1 [GSK336735],%Inh,ERN1,21%
same,%Inh,FAK,4%
same,%Inh,FER,73%
same,%Inh,FES,22%
same,%Inh,FGFR1,44%
same,%Inh,FGFR2,46%
same,%Inh,FGFR3,36%
same,%Inh,FGFR4,0%
same,%Inh,FGR,98.8%
same,%Inh,FLT1,99.3%
CN(C(=O)c1ccc(-c2cc(-c3c[nH]nc3-c3ccccn3)ccn2)cc1)C1CCOCC1 [GW810083],%Inh,ERN1,2%
same,%Inh,FAK,0%
same,%Inh,FER,0%
same,%Inh,FES,14%
same,%Inh,FGFR1,4%
same,%Inh,FGFR2,0%
same,%Inh,FGFR3,0%
same,%Inh,FGFR4,0%
same,%Inh,FGR,0%
same,%Inh,FLT1,41%
O=c1cc(N2CCOCC2)nc2n(Cc3cccc(F)c3)ccn12 [GSK2297430],%Inh,ERN1,0%
same,%Inh,FAK,0%
same,%Inh,FER,24%
same,%Inh,FES,9%
same,%Inh,FGFR1,6%
same,%Inh,FGFR2,0%
same,%Inh,FGFR3,14%
same,%Inh,FGFR4,1%
same,%Inh,FGR,32%
same,%Inh,FLT1,42%

# Reference: publication PMC5540273 (PLoS ONE, 2017)
